Measurements taken from PubChem BioAssay (NCI).
Compounds without any hit were thinned out: in the full panel of roughly 83,000, 20% have a hit.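 Compound tested at a single concentration for 48 hours in 96-well plates; a percent growth value below 10 was scored as active.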 A number with no mark means an inactive call. Active and inactive are the calls of the source.

Tests used:
Experiment in all cases: NCI-60 one-dose screen, 48 h (100 = growth as untreated, 0 = no growth, -100 = all killed)
Conditions in all cases: 10 µM
T-47D breast = test system: T-47D breast
BT-549 breast = test system: BT-549 breast
MDA-MB-435 melanoma = test system: MDA-MB-435 melanoma
SW-620 colon = test system: SW-620 colon
MCF7 breast = test system: MCF7 breast
HCT-116 colon = test system: HCT-116 colon
HCC-2998 colon = test system: HCC-2998 colon
KM12 colon = test system: KM12 colon

Row | Compound | growth (T-47D breast) | growth (BT-549 breast) | growth (MDA-MB-435 melanoma) | growth (SW-620 colon) | growth (MCF7 breast) | growth (HCT-116 colon) | growth (HCC-2998 colon) | growth (KM12 colon) [%]
1 | CCCCc1ccc(NC(=O)N(CCCl)N=O)cc1 | 112% | 85.4% | 92% | 93% | 92.7% | 97.1% | 117% | 94.3
2 | COC(=O)c1ccc(Cn2ccc(=O)[nH]c2=O)cc1 | 107% | 113% | 105% | 110% | 99.2% | 104% | 106% | 103
3 | COc1ccc(-c2cc(/C=C3\C(=O)Nc4cc(Cl)ccc43)[nH]n2)cc1OC | 96.5% | 80.1% | 7.28% (active) | 47.1% | 32.2% | 50.9% | 98.8% | 64.4
4 | NC(=O)C1CCCN(Cc2c[nH]c3ccccc23)C1 (centres undefined) | 92.8% | 105% | 108% | 99.5% | 101% | 103% | 100% | 102
5 | CCN(CC)CCOC(=O)c1ccc(NC(=O)Nc2cccc(Cl)c2)cc1 | 87.1% | 92.9% | 103% | 104% | 95% | 95% | 99.7% | 98
6 | CC(=O)Nc1ccc2c(c1)C(N1CC3CCC(CC3)C1)c1ccccc1-2 (centres undefined) | 66.6% | 126% | 99.4% | 83.8% | 96.7% | 71.9% | 99.5% | 80.7
7 | CCOc1ccc(-n2cc(-c3ccc(N(C)C)cc3)[n+]3c2CCCCC3)cc1 | 0.571% (active) | -1.7% (active) | 15.1% | 19.1% | 5.05% (active) | 0.582% (active) | 21.3% | 14.3
8 | Cc1cc(C)c2nc(C)c(C)[n+]([O-])c2c1 | 94.9% | 106% | 111% | 114% | 95.6% | 97.3% | 97.9% | 106
9 | Cc1nc2scc(-c3ccc(Cl)cc3)n2c(=O)c1CCN1CCOCC1 | 76.6% | 103% | 95.8% | 105% | 90.2% | 105% | 106% | 107
10 | O=C(Nc1cccc(-c2nc3ccccc3[nH]2)c1)c1cccc(NC(=O)c2ccco2)c1 | 65.9% | 96.3% | -1.71% (active) | 96.6% | 61.8% | 58.4% | 96.6% | 88.1
11 | COc1cc(C2C=C(c3ccc(Cl)c(Cl)c3)N=C3SC(C)=CN32)cc(OC)c1OC (centres undefined) | 51.1% | 58.7% | 46.6% | 50.6% | 24.6% | -25.8% (active) | 90.7% | 65.1
12 | CCSc1nc2c([nH]1)c(=O)n(C)c(=S)n2C | 99.6% | 118% | 109% | 102% | 113% | 114% | 106% | 103
13 | NC(=O)c1ccc(Br)o1 | 92.9% | 103% | 112% | 113% | 95.5% | 108% | 91.1% | 102
14 | Cc1ccc2nc3[nH]c(=O)[nH]c(=O)c3c(N)c2c1 | 85.1% | 99.8% | 91.5% | 97.8% | 89.3% | 80.6% | 95.9% | 91
15 | COc1cc(C2C(C#N)=C(c3c[nH]c4ccccc34)Nc3nc(N)[nH]c(=O)c32)cc(OC)c1OC (centres undefined) | 36.2% | 51.6% | 38.1% | 86.9% | 42.2% | 74% | 93.1% | 94.1
16 | COC(=O)c1cnc2c(c1)Oc1ccccc1-c1ccnn1-2 | 84.4% | 102% | 99.5% | 99.4% | 96.3% | 92.1% | 99.7% | 109
17 | CC(=O)Oc1ccc(C2=Cc3ccc(OC(C)=O)cc3OC2C)cc1 (centres undefined) | 88.5% | 42.9% | 25.2% | 47% | 49.1% | 38.3% | 78.2% | 39

Row | Compound | growth (T-47D breast) | growth (BT-549 breast) | growth (MDA-MB-435 melanoma) | growth (SW-620 colon) | growth (MCF7 breast) | growth (HCT-116 colon) | growth (HCC-2998 colon) | growth (KM12 colon) [%]
18 | CCCCCCCCCCCCc1ccc(C(=O)/C=C/C(=O)O)cc1 | 11.6% | 45% | 109% | -23.1% (active) | -5.2% (active) | -61.3% (active) | 76.2% | 97.7
19 | O=C(N/N=c1/ccoc2cccnc12)N1CCN(c2ncccn2)CC1 | 9.29% (active) | 47.9% | 34.9% | 33.1% | 11.2% | 16% | 26.1% | 24.7
20 | CC(C)C[C@H](NC(=O)Cn1ccc(Nc2ccccc2)cc1=O)B(O)O | -4.25% (active) | 9.01% (active) | -85.4% (active) | 15% | 28.2% | -6.59% (active) | 9.37% (active) | 36.1
21 | O=C(O)CN1C(=O)C=CC1=O | 101% | 114% | 106% | 107% | 102% | 107% | 107% | 102
22 | NC(N)=NS(=O)(=O)c1ccc(Nc2ccc3nnc(-c4ccncc4)n3n2)cc1 | 96.4% | 112% | 110% | 97.6% | 91.3% | 100% | 99.1% | 100
23 | CCNC1(NC#N)CCCCC1 | 104% | 110% | 97.7% | 104% | 104% | 103% | 96.2% | 105
24 | COc1cc(-c2c(C#N)c(N)n3c(nc4ccccc43)c2C#N)cc(Br)c1OC | 65.8% | 65.1% | 62.8% | 41.4% | 24.6% | 18.8% | 89.5% | 21.1
25 | CS(=O)(=O)Nc1ccc(OCc2nnc(-c3ccc(Cl)cc3)o2)c(F)c1 | 63.1% | 89.4% | 104% | 108% | 81.7% | 86.9% | 101% | 98.6
26 | [O-]c1c[n+](-c2ccc(Cl)cc2)no1 | 83.5% | 107% | 100% | 97.5% | 84.9% | 102% | 101% | 95.8
27 | Cc1cc(Cl)ccc1Nc1nc(C(F)(F)F)ccc1C(=O)N/N=C/c1ccccc1Cl | 22% | -12.1% (active) | 16.4% | 19.9% | 16.2% | 7.23% (active) | 16.7% | 14.8
28 | O=C(CSc1nnc(-c2ccc(Cl)cc2)o1)c1ccccc1 | 93% | 98.3% | 109% | 107% | 102% | 92.2% | 87.5% | 96.3
29 | O=C(OCc1ncc(-c2ccc(C(F)(F)F)cc2)c(NC2CCCCCC2)n1)c1c(F)c(F)c(F)c(F)c1F | 28.3% | 67.8% | 57.3% | 64.5% | 51% | 52.6% | 84.2% | 45.6
30 | CCCCCCCCCCSC(=N)N (tested in a mixture with another compound) | 28% | 75% | 79.6% | 38.6% | 36.6% | 55.6% | -57.9% (active) | 45.3
31 | O=C(Nc1ccc(OCc2nnc(-c3ccccc3)o2)c(F)c1)Nc1ccc(Cl)c(Cl)c1 | 33.7% | 79% | 68.8% | 66.3% | 57.7% | 49.2% | 58.5% | 34.1
32 | COc1ccc(C(=O)c2sc3nc(-c4cccs4)ccc3c2N)cc1OC | 25.3% | 48.9% | 5.62% (active) | 45.4% | 24.7% | 43.3% | 82% | 38.1
33 | COc1cc2nc(Sc3sc(N)nc3C)n(-c3ccc(Oc4ccccc4)cc3)c(=O)c2cc1OC | 77.3% | 71.3% | 93.3% | 81.2% | 74.4% | 47.4% | 80.4% | 93.5
